# Screening data as filed in PubChem.
# AmpC nodet inh – inhibitors of E. coli AmpC beta-lactamase without detergent; P00811; Potency, µM (highest dose often 28.7 µM), for inactives: at the top dose activity change, negative = inhibition; 71,000 compounds, 1.8% hits; AID 585; AmpC nitrocefin hydrolysis, absorbance 480 nm, no detergent; also: % of control where 0% means no effect
# Target sequence (P00811 whole entry, looked up): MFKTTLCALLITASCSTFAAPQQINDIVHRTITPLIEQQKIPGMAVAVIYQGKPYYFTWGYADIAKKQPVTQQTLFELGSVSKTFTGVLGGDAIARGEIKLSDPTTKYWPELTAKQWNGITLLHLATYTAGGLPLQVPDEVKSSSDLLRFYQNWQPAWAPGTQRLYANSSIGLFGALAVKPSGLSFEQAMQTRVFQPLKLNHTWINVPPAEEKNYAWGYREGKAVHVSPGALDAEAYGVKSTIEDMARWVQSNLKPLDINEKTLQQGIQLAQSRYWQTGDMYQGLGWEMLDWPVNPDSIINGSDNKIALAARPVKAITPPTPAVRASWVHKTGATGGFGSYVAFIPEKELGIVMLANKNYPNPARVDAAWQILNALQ
#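 Enzyme, pH 7.0 phosphate. Compound titrations were pre-incubated with AmpC for 15 min at room temperature before nitrocefin (stock 800 uM) addition; product formation was recorded at 480 nm every 20 s for 4 min.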
# Prx2 Sm inh – inhibitors of Schistosoma mansoni peroxiredoxin 2 | S. mansoni Prx2 activity coupled to TGR/GSH (TGR is thioredoxin glutathione reductase), NADPH fluorescence loss, qHTS | Potency, µM | 65,000 compounds, 0.07% hits | AID 448
#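 qHTS, coupled TGR/Prx2 format; 15 min compound preincubation at RT; reaction started with H2O2 (2.5 mM aliquot); kinetic NADPH fluorescence decrease, ex 365/em 450 nm.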
# AmpC inh det – blocks E. coli AmpC beta-lactamase in presence of detergent. Potency, µM (top dose mostly 28.7 µM), without a hit: at the top dose activity change, negative = inhibition. 71,000 compounds, 0.09% hits. purified AmpC, nitrocefin hydrolysis with detergent. P00811; active = well fitted curve in the direction sought with a large enough effect; inconclusive = small, poorly fitted or top-dose-only effect; also: % is scaled to controls: 0 for no effect and ±100 for the full control effect
#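 E. coli AmpC (5.3 nM) in 20 mM phosphate pH 7.0 with 0.01% Triton X-100, preincubated 15 min RT with compound; nitrocefin (2 uL of 800 uM stock) hydrolysis followed by 480 nm absorbance every 20 s over 4 min.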
# Anthrax LT inh – anthrax lethal toxin internalization inhibition | Cells, anthrax lethal toxin internalization, FRET ratio (460/530) | Potency, µM (series often up to 40 µM), inactives show top-dose activity change, negative = inhibition, usual class: inhibitors | 70,000 compounds, 0.67% hits | AID 912; also: % is scaled to controls: 0 for no effect and ±100 for the full control effect; nearly all actives have a fitted effect of over 50% in size
# Starred values were filed as active, the others as inactive; i = inactive; ? = inconclusive; nt = not tested or not shown; [ ] = dose if it differs, or a comment. An excerpt weighted towards active compounds, which were near 2.4% of everything screened. Unless noted, calls follow the shape of the full dose curve. Potency is read from the fitted curve at half-maximal effect.
SMILES,AmpC nodet inh,Prx2 Sm inh,AmpC inh det,Anthrax LT inh
COc1ccc(C2CC(c3cccc(OC)c3)n3nc(N)nc3N2)cc1 (stereo not given),4µM*[single pt active],>57,9%,-5%
C[C@H](CCC(=O)O)[C@H]1CC[C@@H]2[C@@H]3CC[C@H]4C[C@@H](O)CC[C@@]4(C)[C@@H]3C[C@H](O)[C@@]21C,24%[5.75 µM],>57,-3%[5.75 µM],-10%[8 µM]
CCOc1cccc(-c2nnc3sc(COc4ccc(Cl)cc4)nn23)c1,7.9µM*,>57,-1%,-3%
COc1cccc(NC(=O)c2ccc(CN3CCN(c4ccccc4)CC3)cc2)c1,32%,>57,-5%,10µM*
O=C(Nc1nccs1)C1CCCN(S(=O)(=O)c2cccnc2)C1 (stereo not given),4µM*[single pt active],>57,12%,0%
Cc1ccc(C2=C(Cl)C(=O)C(c3ccc(C)cc3)=C(Cl)C2=O)cc1,-4%[5.75 µM],nt,-2%[5.75 µM],-6%[8 µM]
CCN1CCN(C(=O)C2CC(c3ccc(F)cc3)=NO2)CC1 (stereo not given),4µM*[single pt active],>57,13%,-7%
CCCC(=O)N1CCN(c2ccc(NC(=O)c3cc4ccccc4o3)cc2Cl)CC1,50%,>57,-2%,6.3µM*
O=C(NCc1ccc2c(c1)OCO2)c1cccc2c1C(=O)N(C1CCCCC1)C2,2.5µM*[single pt active],>57,14%,2%
CCCCC(c1nnnn1Cc1ccco1)N1CCN(c2nc3ccccc3s2)CC1 (stereo not given),37%,>57,-2%,10µM*
O=C(CCCCn1c(=O)[nH]c2ccccc2c1=O)N1CCN(c2ncccn2)CC1,4µM*[single pt active],>57,14%,-8%
N#Cc1sc2nc3c(c(-c4ccco4)c2c1N)CCCC3,13µM*[single pt active],>57,10%,-14%
COc1ccc(CCN2C(=O)CCC2(C)C(=O)NCc2cccnc2)cc1OC (stereo not given),-3%,>57,-2%,-2%
COc1cccc(CNc2nc3ccccc3n2CCN2CCCCC2)c1,50%,>57,-3%,2%
COc1ccc(C(=O)N2CCC3(CCN(Cc4nccs4)CC3)CC2)cc1,2%,>57,-1%,5%
Cc1oc(-c2ccccc2F)nc1CS(=O)CC(=O)NCc1ccc2c(c1)OCO2 (stereo not given),4µM*[single pt active],>57,12%,-11%
Cc1ccc(-c2nnc(SCC(=O)Nc3ccc4c(c3)OCCO4)n2N)cc1,-6%,>57,10%,-3%
Cc1c2ccncc2c(C)c2c1[nH]c1ccccc12,1%[12.8 µM],>57,-4%[12.8 µM],5µM*
CCOC(=O)N1CCN(c2c(NCCCN(C)c3ccccc3)c(=O)c2=O)CC1,4µM*[single pt active],>57,12%,-1%
COc1cccc(-c2ccc3ncnc(Nc4ccccc4)c3c2)c1,-17%,>57,-28%,?
CCOC(=O)c1c(-c2ccc(C)o2)csc1NC(=O)CSc1nnnn1-c1ccccc1,13µM*,>57,0%,?
C[C@@]12CC[C@H]3[C@@H](CC=C4C[C@H](OS(=O)(=O)O)CC[C@]43C)[C@H]1CCC2=O,5%,>57,-1%,?
Cc1ccc2nc(NC(=O)C3CCCN(S(=O)(=O)c4cccnc4)C3)sc2c1 (stereo not given),4µM*[single pt active],>57,13%,-30%
O=C(NCc1ccccc1)C1CCCN(S(=O)(=O)c2cccnc2)C1 (stereo not given),0%,>57,-2%,-6%
CCOC(=O)N1CCN(c2c(NCCN(C)Cc3ccccc3)c(=O)c2=O)CC1,4µM*[single pt active],>57,10%,-7%
SMILES,AmpC nodet inh,Prx2 Sm inh,AmpC inh det,Anthrax LT inh
CCCCCCCCCCC/C=C\C(C)(C)/C=C\CCCC(=O)O,-2%,>57,-4%,13%
O=C1c2ccccc2C(O)(O)[C@@]1(O)[C@]1(O)C(=O)c2ccccc2C1(O)O,-1%[5.75 µM],?,-2%[5.75 µM],?
O=C(Nc1ccc(O)cc1)C1CC=CCC1 (stereo not given),13µM*[single pt active],>57,7%,-1%
O=C(COC(=O)Cc1ccc(S(=O)(=O)N2CCOCC2)s1)NCc1ccccc1,14%,>57,-3%,-3%
Cn1c(NCc2ccccc2Cl)nc2ccccc21,4µM*[single pt active],>57,10%,-24%
CC(C)CC(=O)Nc1c2c(nn1-c1ccc(F)cc1)CSC2,4µM*[single pt active],>57,13%,1%
CCOC(=O)N1CCC(Nc2c(NCCN3CCN(Cc4ccccc4)CC3)c(=O)c2=O)CC1,3%,>57,0%,-7%
c1cncc(-c2cc(-n3ccnc3)ncn2)c1,-7%,>57,6%,?
CCOc1ccc(-n2c(Cc3cc(=O)[nH]c(=O)[nH]3)nnc2SCC(=O)OC)cc1,4µM*[single pt active],>57,9%,-10%
O=C1[C@H]2[C@H]3[C@H](O)[C@H](O)C/C(=N/OC[C@@H](O)COCc4ccco4)[C@H]3CC[C@@H]2C(=O)N1c1cccc(Oc2ccccc2)c1,nt,nt,nt,2%[8 µM]
c1cc(CSSCc2ccncc2)ccn1,-6%[5.75 µM],>57,-2%[5.75 µM],-3%[8 µM]
CN(CCc1ccc(Cl)c(Cl)c1)CCN1CCCCCC1,28%,>57,-4%,?
Cc1c(C(=O)Nc2ccc3c(c2)OCCO3)sc2nc(-c3ccccc3)cn12,55%,>57,-8%,10µM*
CC1=C(C(=O)OC(C)C)C(c2cccs2)n2ncnc2N1 (stereo not given),4µM*[single pt active],>57,13%,?
CCCCNc1nc(C)nc2c1nc(-c1ccccc1)n2CCN1CCCCC1,78%,nt,9%,-14%
CCOc1ccccc1-n1nnnc1SCC(=O)Nc1cc2oc3ccccc3c2cc1OC,6.3µM*,>57,-3%,?
C#CC(C)OC(=O)c1nnc2c3ccccc3n(COC)c2n1 (stereo not given),nt,nt,nt,-6%[8 µM]
C=CCCCC,-15%,nt,10%,-7%
COc1ccc(-c2nc(CSCC(=O)N3CCN(c4cccc(C)c4)C(C)C3)c(C)o2)cc1OC (stereo not given),152%,>57,10%,10µM*
COc1ccc(N2CSC3=C(C#N)C(c4cccc(OC)c4OC)CC(=O)N3C2)cc1 (stereo not given),4µM*[single pt active],>57,10%,-12%
Cn1c(Cn2c(=O)sc3ccccc32)nnc1SCC(=O)N1CCCC1,4µM*[single pt active],>57,27%,29%
CN1CCN(CCNC(=O)c2cc3c(=O)n(C)c4ccccc4c3n2C)CC1,4µM*[single pt active],>57,12%,?
O=C(CSc1nnc(Cc2cc(=O)[nH]c(=O)[nH]2)n1-c1ccccc1)N1CCCCC1,3.2µM*[single pt active],>57,11%,-2%
O=C(/C=C\c1ccc(O)c(O)c1)OCCc1ccccc1,-22%,>57,-1%,?
COc1ccc(OCCC(=O)NC2=NCCS2)cc1,-2%,>57,-5%,14%
SMILES,AmpC nodet inh,Prx2 Sm inh,AmpC inh det,Anthrax LT inh
CCOCCCNC(=O)c1cc2c(-c3ccc(Cl)cc3)nn(C)c2s1,130%,>57,8%,-10%
Cc1nc(NC2CCCCC2)c2nc(-c3ccccc3)n(C(C)CN(C)C)c2n1 (stereo not given),119%,nt,10%,?
O=C(NCCCN1CCOCC1)c1ccc(CS(=O)(=O)c2ccc(Br)cc2)o1,4µM*[single pt active],>57,10%,-11%
CCOc1ccc(-n2c(Cc3cc(=O)[nH]c(=O)[nH]3)nnc2SCC(=O)NC2CCCC2)cc1,?,>57,14%,-12%
CCCc1cc(C(=O)Nc2sc3c(c2C#N)CCC3)no1,4µM*[single pt active],>57,10%,?
CCOC(=O)N1CCC(NC(=O)Cn2nc(-c3ccccc3)ccc2=O)CC1,112%,>57,-6%,?
O=C(Nc1ccc2c(c1)OCO2)c1cc2ncc(Br)cn2n1,16µM*[single pt active],>57,25%,3%
COc1cccc(C2CC(c3ccccc3)Nc3nc(N)nn32)c1 (stereo not given),4µM*[single pt active],>57,9%,4%
